# Results filed as inconclusive are left out. A call without a number means that no potency is given here. Unmarked numbers belong to inactive results. Activity calls are given as the source filed them. Calls come from the whole dose curve; as a rule, active = well fitted cell-killing curve with a large enough effect; inconclusive = small, poorly fitted or top-dose-only effect, or effect the other way; inactive = flat fitted curve, though single readings scatter. Where a SMILES comes first, the peptide text is derived from it. Bridges are numbered along the chain shown (N, C = ends). [ ]: non-standard residue; d: D form. NMeY = CN[CH](Cc1ccc(O)cc1)C(=O)O
# Tests used:
# Experiment in all cases: Primary qHTS to identify gynecologic anti-cancer compounds using libraries of approved drugs and bioactive compounds (AID 1345084); note: nearly all actives have a fitted effect of over 55% in size
# Conditions in all cases: Gynecologic cancer cell panel viability, ATPlite luminescence, 48 h; series mostly up to 57.5 µM
# JEG-3 = system: JEG-3
# Procedure, shortened: (§1)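 Cytotoxicity screen measuring ATP content by luciferase luminescence. Each compound is applied at five concentrations for 48 h at 37 C with 5% CO2.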
# OV90 = system: OV90
# Procedure, shortened: as §1
# PA-1 = system: PA-1
# Procedure, shortened: as §1
# SKOV3 = system: SKOV3
# Procedure, shortened: as §1
# Tov-21-G = system: Tov-21-G
# Procedure, shortened: as §1
# Tov112D = system: Tov112D
# Procedure, shortened: as §1
# Potency is the fitted concentration of half-maximal effect.
SMILES,Potency (JEG-3),Potency (OV90),Potency (PA-1),Potency (SKOV3),Potency (Tov-21-G),Potency (Tov112D),"activity change, negative = cytotoxicity (JEG-3)","activity change, negative = cytotoxicity (OV90)","activity change, negative = cytotoxicity (PA-1)","activity change, negative = cytotoxicity (SKOV3)","activity change, negative = cytotoxicity (Tov-21-G)","activity change, negative = cytotoxicity (Tov112D)"
C[C@]12C[C@@H](O)[C@@H]3C[C@@]1(O[C@@H]1O[C@H](CO)[C@@H](O)[C@H](O)[C@H]1O)[C@]3(COC(=O)c1ccccc1)C(=O)O2,inactive,inactive,inactive,inactive,inactive,inactive,–,–,–,–,–,–
C/C=C/C=C/C=C/C(=O)OC1C=C(C=O)C(O)(C(=O)O)C2(C)CCCC(C)(C)C12 (stereo not drawn),inactive,inactive,inactive,inactive,inactive,inactive,–,–,–,–,–,–
CCC(C)C1NC(=O)C2CCCN2C(=O)C(NC(C)=O)C(C)OC(=O)C(Cc2ccc(OC)cc2)N(C)C(=O)C2CCCN2C(=O)C(C(C)C)NC1=O (stereo not drawn) (Ac-TPIVP[NMeY](Me); ester 1-C; configuration not given here),inactive,inactive,inactive,inactive,inactive,inactive,–,–,–,–,–,–
C=C1CCCC2(C)CC3(OC)OC(=O)C(C)=C3CC12 (stereo not drawn),inactive,inactive,inactive,inactive,inactive,inactive,–,–,–,–,–,–
CC/C=C\C/C=C\C/C=C\CCCCCCCC(=O)OCC(O)COC1OC(CO)C(O)C(O)C1O (stereo not drawn),inactive,inactive,inactive,inactive,inactive,inactive,–,–,–,–,–,–
COc1cc(/C=C/C(=O)OC[C@H]2O[C@@](CO)(O[C@H]3O[C@H](CO)[C@@H](O)[C@H](O)[C@H]3O)[C@@H](OC(=O)/C=C/c3ccc(O)c(OC)c3)[C@@H]2O)ccc1O,inactive,inactive,inactive,inactive,inactive,inactive,–,–,–,–,–,–
COC1CC(O[C@H]2CC[C@@]3(C)C(CCC4C3[C@H](OC(C)=O)[C@@H](OC(=O)/C=C/c3ccccc3)[C@]3(C)C(C(C)=O)CC[C@]43O)C2)OC(C)C1OC1CC(OC)C(OC2CC(OC)C(OC3OC(C)C(OC4OC(CO)C(O)C(O)C4O)C(OC)C3O)C(C)O2)C(C)O1 (stereo partly drawn),–,–,–,–,–,–,-2.34% [at 6.55 µM],-0.788% [at 6.55 µM],-4.15% [at 6.55 µM],-2.84% [at 6.55 µM],6.44% [at 6.55 µM],-0.487% [at 6.55 µM]
C=C1C(O)C[C@@H]2C(C(=O)O)=CO[C@@H](O[C@@H]3O[C@H](CO)[C@@H](O)[C@H](O)[C@H]3OC(=O)c3ccc(O)cc3)[C@H]12 (stereo partly drawn),inactive,inactive,inactive,inactive,inactive,inactive,–,–,–,–,–,–
C=C1CC2C(C)(CCC(=O)O)C(C(C)(C)O)CCC2(C)C2C(=O)OC(C)(C(=O)OC)C(=O)C12C (stereo not drawn),inactive,inactive,inactive,inactive,inactive,inactive,–,–,–,–,–,–
C=C(CO)C12OC1C1(C)C(=CC2=O)C(O)C(O)CC1C (stereo not drawn),inactive,inactive,inactive,inactive,inactive,inactive,–,–,–,–,–,–
C[C@@H]1CCC/C=C/[C@H]2CC(=O)C[C@@H]2[C@@H](O)/C=C/C(=O)O1,inactive,20 µM (active),inactive,inactive,inactive,inactive,–,–,–,–,–,–
C[C@@H](O)[C@H](NC(=O)c1ccc(C#Cc2ccc(CN3CCOCC3)cc2)cc1)C(=O)NO,inactive,inactive,inactive,inactive,inactive,inactive,–,–,–,–,–,–
C=CC(C)(C)c1[nH]c2ccccc2c1C[C@@H]1NC(=O)[C@H](Cc2c[nH]c3ccccc23)NC1=O,inactive,inactive,inactive,inactive,inactive,inactive,–,–,–,–,–,–
CC(CO)C1CCC2(C)CC3C(CO)CC(O)C3C(C)(O)C/C=C/12 (stereo not drawn),inactive,inactive,inactive,inactive,inactive,inactive,–,–,–,–,–,–
CC1=CC(=O)CC(C)(C)C1CCC(C)O[C@@H]1O[C@H](CO[C@@H]2OC[C@@H](O)[C@H](O)[C@H]2O)[C@@H](O)[C@H](O)[C@H]1O (stereo partly drawn),inactive,inactive,inactive,inactive,inactive,inactive,–,–,–,–,–,–
CC1(C)[C@@H](O)CC[C@]2(C)[C@H]3CC=C4[C@@H]5C[C@](C)(C(=O)O)CC[C@]5(C)CC[C@@]4(C)[C@]3(C)CC[C@@H]12,inactive,inactive,inactive,inactive,inactive,inactive,–,–,–,–,–,–
C[C@@]12CC[C@@H]3[C@@](CC[C@H]4[C@@]3(C)CCC[C@@]4(C)C(=O)O)(CC1=O)C2,inactive,inactive,inactive,inactive,inactive,inactive,–,–,–,–,–,–
CC1CCC2(C(=O)O)CCC3(C)C(=CCC4C5(C)CCC(O)C(C)(CO)C5CCC43C)C2C1(C)O (stereo not drawn),inactive,inactive,inactive,inactive,inactive,inactive,–,–,–,–,–,–

# From PubChem BioAssay (NCATS)
